In the library only some 4.9% were active in any assay of this set; here they are far more common.
NLRP3 yeast inh – inhibitors of NALP3 inflammasome in yeast; Yeast reconstituted NLRP3/ASC/caspase-1, beta-gal luminescence, 24 h; inhibition, % at 10 µM; hit rate 0.39% among 330,000;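 active = inhibition of 50% or more; inactive = inhibition below 50%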;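 note: plate controls were induced DMSO wells for no effect and uninduced yeast grown without galactose for full effect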
TIM10 inh – inhibits growth of TIM10 yeast strain. S. cerevisiae TIM10 strain growth, BacTiter-Glo luminescence, 24 h. hit rate 1.4% among 330,000. AID 463195. inhibition, % at 10 µM;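 active = inhibition of 40% or more at the single tested concentration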;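 note: wild-type TIM10 isogenic control strain grown at permissive 25 °C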
tim23-1 inh – tim23-1 yeast growth inhibition; S. cerevisiae tim23-1 growth, BacTiter-Glo luminescence, 24 h; AID 463212; inhibition, % at 20 µM; hit rate 1.3% among 330,000;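 active = growth inhibition of the mutant yeast at or above 50%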;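 note: temperature-sensitive mutant grown at 25 °C; plate controls were DMSO-treated mutant yeast for no effect and medium wells lacking yeast for full effect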
SKKanGAS inh – blocks kanamycin growth of S. pyogenes SKKanGAS strain | BacTiter-Glo, 6 h | AID 1662 | hit rate 1.3% among 300,000 | inhibition, % at 7.5 µM;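 active = mean replicate score, as percent of positive control median, at least 50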;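 note: strain carries kanamycin resistance gene driven by streptokinase promoter and grows in 40 µg/ml kanamycin; loss of luminescence reflects streptokinase promoter inhibition or plain growth inhibition; 0% = median of DMSO wells and 100% = positive control at its reference dose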
tim10-1 inh – inhibits growth of tim10-1 mutant yeast. AID 463190. inhibition, % at 20 µM. hit rate 2.2% among 330,000. S. cerevisiae tim10-1 ts strain growth, BacTiter-Glo, 24 h;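 active = inhibition of at least 40%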;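 note: mutant grown at 25 °C; 0% = DMSO wells with yeast and 100% = wells holding no yeast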
NALP1 inh – blocks the NALP1 inflammasome reconstituted in yeast; S. cerevisiae NALP1/ASC/caspase-1 growth, X-gal OD620, 72 h; inhibition, % at 10 µM; hit rate 0.61% among 280,000; AID 2071; in the data active = inhibition mostly above about 24%, no sharp cut-off; inactive = mostly below about 32%
NALP3 confirm – NALP3 inhibition confirmation in yeast. shares compounds with NLRP3 yeast inh. yeast expressing human NALP3, luminescence. inhibition, % at 10 µM. hit rate 81% among 1,300. AID 435006; in the data active = inhibition above about 48%
Casp1 ASC ctr – active in yeast caspase-1-ASC counter-screen for NALP3 inhibitors | shares compounds with NLRP3 yeast inh | yeast expressing Caspase-1-ASC, luminescence counter screen | inhibition, % at 10 µM | hit rate 66% among 1,000
NALP3 retest – yeast NALP3 inhibition, confirmed on retest; shares compounds with NLRP3 yeast inh; yeast expressing human NALP3, luminescence read-out; inhibition, % at 10 µM; hit rate 53% among 1,000; AID 488794
Active calls of the source: *. Cut-off read from the data, not from the text of the source, unless noted: active = inhibition above about 50%; inactive = the rest.

`O=C(COC(=O)C1CC2CCCC(C1)C2=O)Nc1cccc(F)c1` (stereo unspecified) gave NLRP3 yeast inh -5, TIM10 inh 17, tim23-1 inh 6 and tim10-1 inh 12.
For Cc1ccc(Cl)cc1NC(=O)c1cnn2c1NC(c1ccco1)CC2C(F)(F)F (stereo unspecified) the results were NLRP3 yeast inh 58*, TIM10 inh 14, tim23-1 inh 25, SKKanGAS inh -1, tim10-1 inh 16, NALP1 inh -2, NALP3 confirm 66*, Casp1 ASC ctr 72* and NALP3 retest 57*.
Screening O=C1/C(=C\c2ccco2)SC(=S)N1c1ccc(O)cc1 returned NLRP3 yeast inh 81*, TIM10 inh 17, tim23-1 inh 43, SKKanGAS inh 10, tim10-1 inh 6, NALP1 inh 76*, NALP3 confirm 61*, Casp1 ASC ctr 26 and NALP3 retest 32.
CC(C)Oc1ccc2c(=O)c(-c3ccccc3)coc2c1 was read as NLRP3 yeast inh 58*, TIM10 inh -5, tim23-1 inh 26, SKKanGAS inh -5, tim10-1 inh 11, NALP1 inh 49, NALP3 confirm 66*, Casp1 ASC ctr 40 and NALP3 retest 37.
Screening Cc1ccc(-c2c[nH]c(=S)n2-c2ccccc2)cc1 returned NLRP3 yeast inh 61*, TIM10 inh 26, tim23-1 inh 4, SKKanGAS inh 9, tim10-1 inh 19, NALP1 inh 10, NALP3 confirm 36, Casp1 ASC ctr 39 and NALP3 retest 29.
`Cc1ccc(OCCn2cnc(Cl)c2Cl)cc1` gave NLRP3 yeast inh 50*, TIM10 inh -14, tim23-1 inh 1, tim10-1 inh 15, NALP1 inh 3 and NALP3 confirm 59*.
Screening NCCc1nnc(SCc2ccccc2)o1 returned NLRP3 yeast inh 61*, TIM10 inh -9, tim23-1 inh 3, SKKanGAS inh -2, tim10-1 inh 7, NALP1 inh 16, NALP3 confirm 75*, Casp1 ASC ctr 61* and NALP3 retest 61*.
`Cc1cc2ccccn2c1C(=O)c1ccccc1F` gave NLRP3 yeast inh 51*, TIM10 inh -2, tim23-1 inh 21, SKKanGAS inh 4, tim10-1 inh -12, NALP1 inh 18, NALP3 confirm 61*, Casp1 ASC ctr 49 and NALP3 retest 41.
CCOc1ccccc1NC(=O)COc1cccnc1[N+](=O)[O-] was read as NLRP3 yeast inh 59*, TIM10 inh 6, tim23-1 inh 28, tim10-1 inh 4 and NALP3 confirm 74*.
Screening COc1ccc(-n2c(=S)[nH]c3ccccc3c2=S)cc1 returned NLRP3 yeast inh -9, TIM10 inh 26, tim23-1 inh 16, SKKanGAS inh 10, tim10-1 inh 6 and NALP1 inh 8.
`CC1(C)[C@@H](O)CC[C@]2(C)C3C(O)C=C4[C@H]5C[C@@](C)(C(=O)O)CC[C@]5(C)CC[C@]4(C)[C@]3(C)CC[C@@H]12` (stereo partly specified) gave NLRP3 yeast inh 60*, TIM10 inh 8, tim23-1 inh 8, SKKanGAS inh 39, tim10-1 inh 10 and NALP3 confirm 70*.
For O=C(Nc1nnc(-c2ccco2)s1)C1CCCCC1 the results were NLRP3 yeast inh 58*, TIM10 inh -12, tim23-1 inh -1, SKKanGAS inh -3, tim10-1 inh 6, NALP1 inh 27, NALP3 confirm 42, Casp1 ASC ctr 37 and NALP3 retest 36.
Cc1ccc(-c2n[nH]c(=S)n2Cc2ccccc2)cc1 was read as NLRP3 yeast inh 20, TIM10 inh 39, tim23-1 inh 24, SKKanGAS inh -7, tim10-1 inh 32 and NALP1 inh 2.
`CCOc1ccc(CNC(=O)CCC(=O)n2nc(C)c3ccccc32)cc1` gave NLRP3 yeast inh 10, TIM10 inh -1, tim23-1 inh 1, SKKanGAS inh 4, tim10-1 inh 12 and NALP1 inh 25.

Assay outcomes deposited in PubChem BioAssay by several laboratories.
